An excerpt weighted towards active compounds, which were near 8.1% of everything screened.
ClpP mod – qHTS Assay for Activators of ClpP; 1.9% of 340,000 active; ATP-dependent Clp protease proteolytic subunit (Bacillus subtilis (strain 168)), P80244; purified B. subtilis ClpP, FRET peptide cleavage, 20 min; Potency, µM (highest dose often 57.5 µM), for the others: top-dose activity change, negative = active; active = well fitted falling curve with a large enough effect; inconclusive = small, poorly fitted or top-dose-only effect; inactive = no such curve, though single readings can be large or run the other way; also: the source files actives as falling curves though it sought activators and does not explain the sign; nearly all actives have a fitted effect of over 65% in size
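ClpP 10 microg/mL final, pH 8 Tris/KCl buffer with BSA, glycerol, Tween-20; compound pinned in; FRET-FV substrate; RT 20 min; Ex320/Em430; ΔFRET vs ADEP 5.8 microM, DMSO, no enzyme.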
Sfp PPTase inh – Sfp phosphopantetheinyl transferase inhibition | Biochemical Sfp PPTase activity, qHTS | AID 1490 | Potency, µM, without a hit: largest response in the series, negative = inhibition, hits mostly inhibitors | 3.5% of 310,000 active | Q9F4F7;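 also: the enzyme is Sfp with the accession as filed and its product quenches rhodamine fluorescence; 0% = enzyme reaction without inhibitor and -100% = no enzyme wells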
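Fluorescence-quenching assay with 15 nM Sfp, 5 uM rhodamine-CoA and 12.5 uM BHQ-2-labelled ybbR peptide in pH 7.6 Hepes/MgCl2 buffer. Enzyme was pre-incubated with compound for 15 min at room temperature. Rate was taken from the 30-min fluorescence change (525/598 nm).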
PINK1 modulator – PINK1 expression modulation. PINK1 immunofluorescence, high-content cytometry, 24 h. Potency, µM (series often up to 76.6 µM), for the others: at the highest dose activation (PINK1 increase), actives largely listed as activators. 0.2% of 410,000 active; active = well fitted activation curve with a large enough effect; inconclusive = small, poorly fitted or top-dose-only effect; cell line not stated here; also: % of control where 0% means no effect; nearly all actives have a fitted effect of over 65% in size
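PINK1 protein, normally rapidly degraded, was detected by immunofluorescence after 24 hour compound treatment of a stable cell line. Titration data (5 concentrations) came from laser-scanning cytometry, with CCCP-treated wells as controls.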
Epigenetic reg – regulators of epigenetic silencing causing reporter derepression in mouse cells; murine LDR cells, GFP reporter derepression, 30 h; Potency, µM (series often up to 53.9 µM), inactives show at the top dose GFP activation, most hits filed as activators; 0.2% of 280,000 active; also: % of control where 0% means no effect; nearly all actives have a fitted effect of over 60% in size
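In this reporter-derepression format, murine cells bearing a silenced integrated CMV-GFP locus incubate with test compound (30 h, 37 C), then are washed and imaged; fluorescent objects of 20–120 um count as induced cells.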
Gal4-VP16 FLuc – counter-screen for ROR gamma inhibitors: Gal4-VP16 reporter; Drosophila S2 Gal4-VP16 UAS-luciferase, luminescence, 20 h; Potency, µM (series often up to 53.6 µM), inactives show at the highest dose activity, negative = inhibition, most hits filed as inhibitors; 3.5% of 310,000 active; AID 2546;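 also: Gal4-VP16 expression switched on by copper sulfate through the metallothionein promoter; % is scaled to controls: 0 for no effect and ±100 for the full control effect; nearly all actives have a fitted effect of over 50% in size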
RORg inh – blocks mouse ROR gamma transcriptional activity; Potency, µM (doses to about 53.6 µM), for inactives: at the top dose activity change, negative = inhibition, hits mostly inhibitors; 5.4% of 310,000 active; P51450; Drosophila S2 Gal4-RORgamma UAS-luciferase reporter, 20 h; also: % is scaled to controls: 0 for no effect and ±100 for the full control effect; nearly all actives have a fitted effect of over 60% in size
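Drosophila Schneider cells stably carrying a metallothionein-driven Gal4 DBD–ROR gamma fusion and a UAS-Photinus luciferase reporter were exposed to compound for 1 hr, then induced with copper sulfate (700 uM final) for 20 hr at ambient temperature before luminescence reading.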
Numbers without * were called inactive; u = inconclusive; x = no result given; [ ] = dose if it differs, or a comment. Unless noted, calls follow the shape of the dose curve; as a rule, active = well fitted curve in the direction sought with a large enough effect; inconclusive = small, poorly fitted or top-dose-only effect, or another doubt; inactive = no such curve, though single readings can be large; an effect the other way counts as inactive or inconclusive. Potency is read from the fitted curve at half-maximal effect.

SMILES	ClpP mod	Sfp PPTase inh	PINK1 modulator	Epigenetic reg	Gal4-VP16 FLuc	RORg inh
O=C(O)CCCCCN1C(=O)/C(=C\c2ccncc2)SC1=S	-0.4%	-7.8%	14.4%	2.8%	10µM*	12.6µM*
COc1cc(Cl)ccc1OCc1cc(C(=O)NC(C)Cc2cccnc2)no1 (stereo not drawn)	28.2µM*	15.8%	-1.4%	x	-7.7%	22.7%
COCCNC(=S)N/N=C/c1ccc(OCc2ccc(C(=O)OC)cc2)c(OC)c1	-21.9%	8.1%	8.8%	1.1%	7.08µM*	2.24µM*
Cc1ccccc1C(=O)NC(=S)NCC(=O)c1ccccc1	0.2%	-3.1%	0.5%	-1.1%	u	11.2µM*
O=C(CN(c1ccc(Br)cc1)S(=O)(=O)c1ccc(Cl)c([N+](=O)[O-])c1)NCCc1ccccc1	25.1µM*	9.1%	0.2%	-3.3%	0.5%	14.3%
CCOC(=O)c1c(-c2cccs2)csc1N	x	-20.8%	2.9%	1.0%	1.3%	3.8%
COc1ccc(NS(=O)(=O)c2ccc3[nH]c(=O)ccc3c2)cc1OC	0.5%	x	2.2%	-0.8%	x	x
CN(Cc1ccccc1)C(=O)Cn1ncc2c3ccccc3n(Cc3cccc(Cl)c3)c2c1=O	u	x	0.2%	-2.3%	x	x
COc1ccccc1CNC(=O)CSc1ccc(-c2sc(-c3ccccc3)nc2C)nn1	28.2µM*	x	1.2%	-0.1%	x	x
CCCCc1ccc(NC(=O)CSc2nc3ccccc3nc2N2CCOCC2)cc1	-4.9%	x	0.8%	1.1%	x	x
CC(/C=C1\SC(=S)N(CC(=O)O)C1=O)=C\c1ccccc1	0.3%	-22.7%	-0.7%	1.1%	-4.5%	6.7%[10 µM]
Cc1ccc(NC(=O)c2nc[nH]c2C(=O)Nc2ccc(C)cc2)cc1	1.5%	3.9%	5.3%	0.0%	2.82µM*	1.41µM*
Cc1ccnc(NC(c2cc(C)ccc2O)c2ccc3cccnc3c2O)c1 (stereo not drawn)	1.2%	x	1.5%	1.8%	x	x
O=C(Nc1ccccc1Cl)C1CC(=O)N(c2ccccc2)C1 (stereo not drawn)	x	14.5%	0.8%	-3.1%	23.1%	30.5%
COc1ccc(NC(=S)Nc2ccc3nc(C)c(C)nc3c2)cc1	0.3%	-17.1%	0.4%	-1.1%	-2.6%	11.2µM*
Cc1ccc(S(=O)(=O)c2cn(C)c3cc(N4CCCC(C)C4)c(F)cc3c2=O)c(C)c1 (stereo not drawn)	20µM*	x	2.5%	-0.4%	x	x
CN(C)c1ccc(/C=C2/CCCc3c2nc2ccccc2c3C(=O)O)cc1	-7.4%	x	x	x	x	x
Cc1ccc2c(c1C)-c1c(ccc(C)c1C)C(=O)C2=O	0.9%	x	-2.0%	x	x	x
CCN1CCN(CC(=O)N2CCCC(C(=O)c3ccc(Oc4ccccc4)cc3)C2)CC1 (stereo not drawn)	0.3%	-20.1%	-0.6%	0.0%	u	7.94µM*
Cc1onc(-c2c(F)cccc2Cl)c1C(=O)NC(=S)NC1CCSC1=O (stereo not drawn)	-1.4%	5.2%	-0.5%	0.0%	7.08µM*	7.08µM*
COc1ccc(NC2=CC(c3ccc(OC)cc3)N(c3ccc(OC)cc3)C2=O)cc1 (stereo not drawn)	-9.6%	-10.7%	1.2%	-0.7%[10.1 µM]	-10.5%[10 µM]	26.1%
CCCCSc1nc(C)cc(NC(=S)Nc2ccc(OC)cc2)n1	-2.1%	14.3%	2.9%	-1.1%	3.55µM*	1.26µM*
Cc1ccc2c(c1)C(c1ccccc1)C(=O)O2 (stereo not drawn)	-1.6%	50.1µM*	25.0%	0.1%	2.8%	14.7%
COc1ccc(S(=O)(=O)NCc2cccn2Cc2cc(C)ccc2C)cc1OC	-0.2%	x	-0.4%	-0.8%	x	x
Cc1onc(-c2ccccc2)c1C(=O)NCCN1Cc2ccccc2OC(c2ccsc2)C1 (stereo not drawn)	x	x	2.0%	x	x	x
SMILES	ClpP mod	Sfp PPTase inh	PINK1 modulator	Epigenetic reg	Gal4-VP16 FLuc	RORg inh
Cn1nnnc1SCCCNCc1cc(Cl)ccc1OCc1ccc(F)cc1	3.1%	x	-0.9%	-3.2%	x	x
CNS(=O)(=O)c1cccc(C(=O)OCC(=O)/C=C2/N(C)c3ccccc3C2(C)C)c1	-19.5%	3.7%	0.4%	0.9%	0.398µM*	u
Cn1c2ccccc2c2ncn(CCCN3CCOCC3)c(=O)c21	25.1µM*	14.5%	-1.8%	-2.1%	10.7%	31.0%
CCCNc1cc(C)c(C#N)c2nc3ccccc3n12	2.82µM*	-10.0%	14.6%	-0.1%	-13.3%	-12.5%
CC(C)CCOc1cccc(OCC(=O)Nc2ccncc2)c1	x	11.0%	19.6%	x	8.91µM*	u
CCOc1ccc(CCNS(=O)(=O)c2c(C)nc3sc(C)cn3c2=O)cc1OCC	-0.2%	x	2.1%	-0.5%	x	x
CC(C)c1nnc(NC(=O)CSc2nnc(-c3ccco3)o2)s1	0.3%	22.7%	0.1%	3.2%	17.8µM*	11.2µM*
O=C(Nc1nnc(-c2ccco2)o1)c1ccc2ccccc2c1	0.4%	12.7%	0.6%	u	1.12µM*	1.41µM*
COc1ccccc1CN1CCN(C2CCN(C(=O)Nc3ccccc3)CC2)C(=O)C1=O	-1.3%	x	8.0%	-1.1%	x	x
O=C1c2ccccc2-c2onc3c(N4CCN(CCO)CC4)cc(N4CCN(C(=O)c5ccco5)CC4)c1c23	x	5.01µM*	0.4%	x	u	u
COc1ccc(CC(=O)N/N=C/c2ccc(-c3ccc(F)cc3)o2)cc1OC	u	-5.6%	1.0%	0.0%	0.6%	0.2%
CCN(CC)CCNC(=O)c1ccc(-c2nc(CN3CCc4ccccc43)c(C)o2)cc1	-9.2%	x	10.5%	-0.9%	x	x
O=C(NCc1ccccn1)C(=O)NCC1OCCN1S(=O)(=O)c1ccc(Br)cc1 (stereo not drawn)	-0.7%	8.2%	4.4%	x	25.1µM*	33.7%
CCNC(=S)N/N=C(\C)c1ccc(N2CCOCC2)cc1	x	-2.3%	1.1%	0.0%	3.55µM*	2.51µM*
CCC(=O)NC(=S)Nc1ccc(NC(=O)c2ccc([N+](=O)[O-])cc2Cl)cc1	3.6%	7.3%	2.1%	-1.0%	-13.6%	-28.9%
Cc1ccnc(NC(c2ccsc2)c2ccc3ccc(C)nc3c2O)c1 (stereo not drawn)	x	u	2.5%	4.8%	u	5.01µM*
CS(=O)(=O)c1cnc2c(-c3ccc(F)cc3)cnn2c1N	4.5%	8.8%	1.3%	1.2%	-24.5%	11.2µM*
O=C(NC(=S)Nc1ccccc1N1CCCC1)c1ccc(-c2cccc([N+](=O)[O-])c2)o1	-1.8%	-5.9%	9.5%[38.3 µM]	u	-22.9%	12.6%
Cc1ccc(C2CC(=O)Nc3c2c(C)nn3-c2nc(C)cc(C)n2)c(C)c1 (stereo not drawn)	0.2%	x	2.7%	-3.2%	x	x
COc1cc2c(C(=O)O)c(C)n(CC(C)C)c2c2ccccc12	35.5µM*	4.3%	-2.5%	-0.9%	0.1%	26.8%

Screening data: PubChem, National Center for Advancing Translational Sciences (NCATS)
